{"source": "PubChem BioAssay AID602123", "about": "(The Scripps Research Institute Molecular Screening Center, 2011)", "note": "In all, about 360,000 compounds went through this assay and about 1,500 (0.42%) were called active. No stated cut-off is given here; in the data, active means inhibition above about 13% (passing the limit was not always enough); inactive means the rest. The entries come from a sample that favours actives as a whole.", "data": [{"target": "Lon protease (Escherichia coli (strain K12)) (UniProt P0A9M0)", "sequence (P0A9M0 whole entry, looked up)": "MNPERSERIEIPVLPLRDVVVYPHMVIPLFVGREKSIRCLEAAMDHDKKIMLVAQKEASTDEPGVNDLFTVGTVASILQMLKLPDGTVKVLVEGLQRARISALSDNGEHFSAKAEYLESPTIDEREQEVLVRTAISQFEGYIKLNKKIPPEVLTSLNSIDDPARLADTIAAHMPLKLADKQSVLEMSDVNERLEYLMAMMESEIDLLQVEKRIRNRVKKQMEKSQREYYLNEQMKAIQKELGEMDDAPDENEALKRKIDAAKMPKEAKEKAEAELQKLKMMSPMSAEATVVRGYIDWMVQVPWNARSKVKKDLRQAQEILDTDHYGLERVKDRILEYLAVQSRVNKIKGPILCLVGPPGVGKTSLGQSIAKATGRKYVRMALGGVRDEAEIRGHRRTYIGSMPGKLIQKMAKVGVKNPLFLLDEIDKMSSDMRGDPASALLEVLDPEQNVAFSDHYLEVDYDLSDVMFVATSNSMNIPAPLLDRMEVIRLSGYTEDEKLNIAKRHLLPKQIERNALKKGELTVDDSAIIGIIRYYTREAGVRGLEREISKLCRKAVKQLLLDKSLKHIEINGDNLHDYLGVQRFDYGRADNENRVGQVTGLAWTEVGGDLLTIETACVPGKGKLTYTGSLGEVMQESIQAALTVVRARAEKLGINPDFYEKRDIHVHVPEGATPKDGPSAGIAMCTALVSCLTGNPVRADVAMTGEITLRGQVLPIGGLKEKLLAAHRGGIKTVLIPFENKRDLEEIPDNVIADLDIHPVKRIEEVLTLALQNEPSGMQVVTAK", "assay": "inhibitors of E. coli Lon protease, primary screen, biochemical, fluorescence polarization (AID 602123);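 further: 0% = enzyme with probe and DMSO and 100% = no enzyme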", "settings": "purified E. coli Lon protease, at 7.94 µM, stronger effect = higher value", "values": [{"compound": "COC(=O)CSc1ccc2nnc(CCNS(=O)(=O)c3ccc(C)cc3)n2n1", "inhibition": "-1.61% (inactive)"}, {"compound": "COc1c(C(=O)N2CCCC2)ccc2ccccc12", "inhibition": "-2.3% (inactive)"}, {"compound": "O=C(NCc1ccco1)c1cnn2c(C(F)(F)F)cc(-c3ccco3)nc12", "inhibition": "-0.62% (inactive)"}, {"compound": "O=C(CCS(=O)(=O)c1ccccc1)NC1CCCC1", "inhibition": "0.44% (inactive)"}, {"compound": "Clc1ccc2c(c1)C1=C(C(c3ccncc3)O2)C(c2ccc(Br)cc2)n2ncnc2N1", "note": "(configuration not stated)", "inhibition": "0.69% (inactive)"}, {"compound": "COc1cccc(NC(=O)C2CCCN(c3ncnc4c3nc3n4CCCCC3)C2)c1", "note": "(configuration not stated)", "inhibition": "-9.74% (inactive)"}, {"compound": "O=C(CCCn1c(=O)oc2ccccc21)Nc1cccnc1", "inhibition": "0.74% (inactive)"}, {"compound": "O=C(COC(=O)CNS(=O)(=O)c1ccccc1)NC12CC3CC(CC(C3)C1)C2", "inhibition": "-4.78% (inactive)"}, {"compound": "N#Cc1ccccc1Sc1ccccc1C(=O)OCC(=O)NC1CCCCC1", "inhibition": "-2.35% (inactive)"}, {"compound": "CN1CCN(S(=O)(=O)c2ccc(N3CCN(S(=O)(=O)c4cccs4)CC3)nc2)CC1", "inhibition": "-1.23% (inactive)"}, {"compound": "NC(Cc1ccccc1)c1csc(Nc2cc(Oc3ccccc3)ncn2)n1", "note": "(configuration not stated)", "inhibition": "-2.31% (inactive)"}, {"compound": "Cc1ccc(-c2nc(CS(=O)CC(=O)NC3CCCC3)c(C)o2)cc1", "note": "(configuration not stated)", "inhibition": "-12.5% (inactive)"}, {"compound": "COCCn1c(SCC(=O)Nc2nc(C)cs2)nnc1C(C)C", "inhibition": "6.46% (inactive)"}, {"compound": "CCCN(CCC)C(=O)C1c2ccccc2Oc2ccccc21", "inhibition": "151% (active)"}, {"compound": "CCN1C(=O)[C@H]2[C@@H](c3ccc(-c4ccc(OC)cc4)cc3)N[C@@](Cc3ccccc3)(C(=O)OC)[C@H]2C1=O", "inhibition": "-4.73% (inactive)"}, {"compound": "COc1cc([C@H](Cc2ccccc2)NC(C)=O)oc(=O)c1", "inhibition": "17.6% (active)"}, {"compound": "Brc1ccc(C2=CC(c3ccco3)n3ncnc3N2)cc1", "note": "(configuration not stated)", "inhibition": "189% (active)"}, {"compound": "COc1ccc(-c2ocnc2C(=O)Nc2ccc3c(c2)CCC3)cc1", "inhibition": "11.4% (inactive)"}, {"compound": "COc1ccc(Nc2nc(-c3cccnc3)nc3ccccc23)cn1", "inhibition": "51.2% (active)"}, {"compound": "O=C(OCc1cn([C@H]2C[C@H](c3ccccc3)N(C(=O)c3cccs3)C[C@@H]2O)nn1)c1ccccc1", "inhibition": "2.92% (inactive)"}, {"compound": "CC(=O)NC(=S)Nc1ccc(NC(=S)NC(=O)c2ccc([N+](=O)[O-])cc2)cc1", "inhibition": "21.3% (active)"}, {"compound": "CN(Cc1cn(Cc2ccc(C(F)(F)F)cc2)nn1)C1CN(Cc2cn(Cc3ccc(C(F)(F)F)cc3)nn2)S(=O)(=O)C1", "note": "(configuration not stated)", "inhibition": "4.67% (inactive)"}, {"compound": "CCN(CC)C(=O)CSc1nnc(-c2cnccn2)n1-c1ccc(C)cc1", "inhibition": "-8.84% (inactive)"}, {"compound": "CCCc1cc(=O)[nH]c(SCC(=O)Nc2ccc(S(=O)(=O)N3CCCC3)cc2)n1", "inhibition": "-14.4% (inactive)"}, {"compound": "CCN(CCNC(=O)C1=C(C)C(=O)OC12CCC(C)CC2)c1ccccc1", "note": "(configuration not stated)", "inhibition": "2.56% (inactive)"}, {"compound": "O=C(C1CC(=O)N(c2ccc(Br)cc2)C1)N1CCCC1", "note": "(configuration not stated)", "inhibition": "-8.68% (inactive)"}, {"compound": "COc1c(C(C)C)oc2cc3oc(=O)ccc3cc12", "inhibition": "0.79% (inactive)"}, {"compound": "Cc1c(/C=N/N2C(=O)C3C4C=CC(C4)C3C2=O)c2ccccc2n1C", "note": "(configuration not stated)", "inhibition": "0.26% (inactive)"}, {"compound": "COc1ccc(C(=O)NCc2nnc(SCC(=O)NC3=NCCS3)n2C)cc1", "inhibition": "1.04% (inactive)"}, {"compound": "Cc1nn(CC(=O)Nc2ccc(C#N)cc2)c(C)c1[N+](=O)[O-]", "inhibition": "-15.5% (inactive)"}, {"compound": "Cc1cc(OCC(=O)N(C)c2c(N)n(Cc3ccccc3)c(=O)[nH]c2=O)c(C(C)C)cc1Cl", "inhibition": "-1.64% (inactive)"}, {"compound": "CC(C)C(=O)Nc1nnc(Sc2ccc(N(C)C)cc2)s1", "inhibition": "-6.47% (inactive)"}, {"compound": "COC(=O)C[n+]1cccc2ccccc21", "inhibition": "99.9% (active)"}, {"compound": "COc1ccc(-c2cc(NC(C)=O)c3ncc(-c4cc(OC)c(OC)c(OC)c4)n3c2)cn1", "inhibition": "2.07% (inactive)"}, {"compound": "Cc1ccc(S(=O)(=O)N2CCC(C(=O)OCC(=O)N(C)c3ccccc3)CC2)cc1C", "inhibition": "-4.62% (inactive)"}, {"compound": "Cc1ccc(S(=O)(=O)N2CCN(C(=O)CSc3cc(C)ccc3C)CC2)c(C)c1", "inhibition": "1.59% (inactive)"}, {"compound": "Nc1ccccc1/C=N\\N=C/c1ccccc1N", "inhibition": "25.9% (active)"}, {"compound": "O=C(NC(=O)c1ccc(Cl)c(Cl)c1)OC1CCS(=O)(=O)C1", "note": "(configuration not stated)", "inhibition": "-3.19% (inactive)"}, {"compound": "CC1=C(C(=O)Nc2cccc(C(=O)NCC(C)c3ccccc3)c2)SCCO1", "note": "(configuration not stated)", "inhibition": "18.4% (inactive)"}, {"compound": "O=C(COC(=O)C12CC3CC(CC(O)(C3)C1)C2)NC12CC3CC(CC(C3)C1)C2", "inhibition": "14.8% (active)"}, {"compound": "COc1ccc(S(=O)(=O)N2CCOCC2)cc1NC(=O)Cc1c(F)cccc1Cl", "inhibition": "20.4% (active)"}, {"compound": "COC(=O)c1ccccc1N=NNc1ccc([N+](=O)[O-])cc1", "inhibition": "-9.1% (inactive)"}, {"compound": "Cc1ccc(NC(=O)Cc2nnc(SCC(=O)Nc3nncs3)n2C)cc1", "inhibition": "45.4% (active)"}, {"compound": "Cn1cc(CCC(=O)N2CCCC(C(=O)c3ccc(C(C)(C)C)cc3)C2)cn1", "note": "(configuration not stated)", "inhibition": "-1.82% (inactive)"}, {"compound": "CC(=O)Nc1ccc(CN2CCN(Cc3ccc(F)c(F)c3)C(CCO)C2)cc1", "note": "(configuration not stated)", "inhibition": "-13.9% (inactive)"}, {"compound": "CCn1c(CSc2nncn2-c2ccc(OC)cc2)nc2cc(S(=O)(=O)N(C)C)ccc21", "inhibition": "3.36% (inactive)"}, {"compound": "CC(C)(C(=O)N1CCC1(C)C(=O)NS(=O)(=O)c1ccc(Br)cc1)c1ccccc1", "note": "(configuration not stated)", "inhibition": "-2.78% (inactive)"}]}]}
